# From PubChem BioAssay (Tox21)
# Results filed as inconclusive are left out. Values without a mark were called inactive. Active and inactive are the calls of the source. Unless noted, calls come from the whole dose curve. Non-standard residues stand in square brackets, D forms with d. Residues, ends and D or L forms follow the SMILES beside them. *: point of attachment. Sta = CC(C)C[C@H](N)[C@@H](O)CC(=O)O; Isovaleryl = CC(C)CC(=O)*
# Assay: qHTS assay for small molecule agonists of the p53 signaling pathway (AID 651631)
# Details: HCT-116 p53RE-bla reporter, beta-lactamase FRET ratio, 16 h; series mostly up to 73.3 µM; activation: at the top concentration
# Summary of the method: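 p53RE-bla HCT-116 cells; compounds 16 h, 37 °C; LiveBLAzer B/G FRET substrate 2 h RT; fluorescence intensity read-out, qHTS format.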
# % is set by controls: 0 for no effect and ±100 for the full control effect.
# Note: nearly all actives have a fitted effect of over 15% in size.
SMILES,activation,Potency
COc1cnc(NS(=O)(=O)c2ccc(N)cc2)nc1,2.54% [at 34.7 µM],
CCCCCCCCOCCC#N,-2.05%,
NC[C@H]1O[C@H](O[C@H]2[C@H](O)[C@@H](O[C@H]3O[C@H](CO)[C@@H](O)[C@H](N)[C@H]3O)[C@H](N)C[C@@H]2N)[C@H](N)[C@@H](O)[C@@H]1O,,inactive
C=CCOC(=O)CCCCCCCC,4.83% [at 95.1 µM],
CC(C)(Sc1cc(C(C)(C)C)c(O)c(C(C)(C)C)c1)Sc1cc(C(C)(C)C)c(O)c(C(C)(C)C)c1,-3.61% [at 34.7 µM],
CC(=O)c1c(C)cc(C(C)(C)C)cc1C,-2.07%,
Nc1cc(S(=O)(=O)O)ccc1O,-0.414%,
O=C(O)Cc1ccccc1Oc1ccc(Cl)cc1Cl,-1.12%,
CCCCCCCCC1CO1 (stereo not drawn),-3.33% [at 95.1 µM],
N=C(N)N,-2.22%,
COC(=O)c1ccc(C(=O)O)cc1,-3.15%,
CC(C)CC(=O)N[C@H](C(=O)N[C@H](C(=O)N[C@@H](CC(C)C)[C@@H](O)CC(=O)N[C@@H](C)C(=O)N[C@@H](CC(C)C)[C@@H](O)CC(=O)O)C(C)C)C(C)C (Isovaleryl-VV[Sta]A[Sta]-OH),2.2%,
Cc1ccc(O)c([N+](=O)[O-])c1,1.48% [at 95.1 µM],
Cc1ccc(NC(N)=O)cc1,-2.34% [at 95.1 µM],
CCOCCOCCOC(C)=O,-1.99% [at 95.1 µM],
CCCCCCCCCCCCCC(=O)OCC,-2.49%,
C[C@@H]1CC[C@@]2(OC1)O[C@H]1C[C@H]3[C@@H]4CC[C@H]5C[C@@H](O)CC[C@]5(C)[C@H]4CC(=O)[C@]3(C)[C@H]1[C@@H]2C,-2.28% [at 34.7 µM],

SMILES,activation,Potency
CC(=O)Nc1ccc(S(=O)(=O)Nc2cc(C)on2)cc1,-2.61%,
C=CCn1cc[n+](C)c1,1.01% [at 95.1 µM],
CCCC[O][Al]([O]CCCC)[O]CCCC,1.67%,
CCOC(=O)CC,-2.81%,
OCCC(F)(F)C(F)(F)C(F)(F)C(F)(F)C(F)(F)C(F)(F)F,-2.34%,
C[n+]1ccccc1/C=N/O,-5.84% [at 34.7 µM],
c1coc(Cn2cccc2)c1,1.55%,
CCCCC(CC)COC(=O)CC#N (stereo not drawn),-3.02%,
CC(C)c1cc(C(C)C)cc(C(C)C)c1,-1.32%,
CCOC(=O)[C@H](CCc1ccccc1)N[C@H]1CS[C@H](c2cccs2)CN(CC(=O)O)C1=O,1.1%,
COc1cc(OC)cc(OC)c1,-0.642%,
O=C(O)COc1ccc2ccccc2c1,-1.64%,
Cc1cccc(N)n1,-6.62% [at 95.1 µM],
O=C(c1ccccc1)c1cccc(O)c1,6.46% [at 95.1 µM],
CCCCCCCC(=O)N(C)C,1.65%,
CC/C=C\CCOC(=O)c1ccccc1,-1.39%,
CCCOc1ccc(C(=O)OCCN(CC)CC)cc1N,-2.67%,

# Assay: qHTS assay for small molecules that induce genotoxicity in human embryonic kidney cells expressing luciferase-tagged ATAD5 (AID 651632; active = well fitted activation curve with a large enough effect in the repeat runs)
# Details: HEK293T ATAD5-luciferase induction, 16 h; series mostly up to 83.3 µM; activation: at the top concentration
# Summary of the method: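 HEK293T cells carrying luciferase-tagged ATAD5 were given compound or DMSO vehicle and incubated 16 hr at 37C, 5% CO2. Luciferase activity was read after 30 min at room temperature with Amplite; a rise signals genotoxic stress.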
SMILES,activation,Potency
COc1cnc(NS(=O)(=O)c2ccc(N)cc2)nc1,2.06% [at 39.1 µM],
CCCCCCCCOCCC#N,1.09%,
NC[C@H]1O[C@H](O[C@H]2[C@H](O)[C@@H](O[C@H]3O[C@H](CO)[C@@H](O)[C@H](N)[C@H]3O)[C@H](N)C[C@@H]2N)[C@H](N)[C@@H](O)[C@@H]1O,,inactive
C=CCOC(=O)CCCCCCCC,2.03% [at 95.3 µM],
CC(C)(Sc1cc(C(C)(C)C)c(O)c(C(C)(C)C)c1)Sc1cc(C(C)(C)C)c(O)c(C(C)(C)C)c1,2.16% [at 39.1 µM],
CC(=O)c1c(C)cc(C(C)(C)C)cc1C,-2.8%,
Nc1cc(S(=O)(=O)O)ccc1O,0.238%,
O=C(O)Cc1ccccc1Oc1ccc(Cl)cc1Cl,1.73%,
CCCCCCCCC1CO1 (stereo not drawn),-0.547% [at 95.3 µM],
N=C(N)N,1.25%,
COC(=O)c1ccc(C(=O)O)cc1,0.322%,
CC(C)CC(=O)N[C@H](C(=O)N[C@H](C(=O)N[C@@H](CC(C)C)[C@@H](O)CC(=O)N[C@@H](C)C(=O)N[C@@H](CC(C)C)[C@@H](O)CC(=O)O)C(C)C)C(C)C (Isovaleryl-VV[Sta]A[Sta]-OH),2.11%,
Cc1ccc(O)c([N+](=O)[O-])c1,-4.31% [at 95.3 µM],
Cc1ccc(NC(N)=O)cc1,0.381% [at 95.3 µM],
CCOCCOCCOC(C)=O,1.04% [at 95.3 µM],
CCCCCCCCCCCCCC(=O)OCC,3.08%,
C[C@@H]1CC[C@@]2(OC1)O[C@H]1C[C@H]3[C@@H]4CC[C@H]5C[C@@H](O)CC[C@]5(C)[C@H]4CC(=O)[C@]3(C)[C@H]1[C@@H]2C,-1.48% [at 39.1 µM],

SMILES,activation,Potency
CC(=O)Nc1ccc(S(=O)(=O)Nc2cc(C)on2)cc1,4.19%,
C=CCn1cc[n+](C)c1,-2.74% [at 95.3 µM],
CCCC[O][Al]([O]CCCC)[O]CCCC,3.41%,
CCOC(=O)CC,4.56%,
OCCC(F)(F)C(F)(F)C(F)(F)C(F)(F)C(F)(F)C(F)(F)F,2.14%,
C[n+]1ccccc1/C=N/O,1.81% [at 39.1 µM],
c1coc(Cn2cccc2)c1,-0.495%,
CCCCC(CC)COC(=O)CC#N (stereo not drawn),2.12%,
CC(C)c1cc(C(C)C)cc(C(C)C)c1,1.59%,
CCOC(=O)[C@H](CCc1ccccc1)N[C@H]1CS[C@H](c2cccs2)CN(CC(=O)O)C1=O,0.259%,
COc1cc(OC)cc(OC)c1,1.09%,
O=C(O)COc1ccc2ccccc2c1,1.55%,
Cc1cccc(N)n1,6.9% [at 95.3 µM],
O=C(c1ccccc1)c1cccc(O)c1,-2.08% [at 95.3 µM],
CCCCCCCC(=O)N(C)C,2.5%,
CC/C=C\CCOC(=O)c1ccccc1,0.781%,
CCCOc1ccc(C(=O)OCCN(CC)CC)cc1N,4.27%,
